Reference: PubChem BioAssay
Calls of active or inactive are those of the source. Unless noted, the rule behind the calls is not given here.

Experiments:
[1] = HepG2 liver cancer cell viability effects, profiling panel, resazurin fluorescence, 24 h, PK04 Diversity Set (AID 1172); conditions: higher = more signal; note: test concentration not given here
[2] = basal S. cerevisiae growth modulation, no modifier, primary screen, OD600, strain BY4716, 24 h, basal condition (AID 1173); conditions: OD600, 24 h, higher = more signal, called active from +8 up or from −8 down
[3] = MM1S myeloma cell viability, profiling panel, resazurin fluorescence, basal, 24 h, PK04 Diversity Set (AID 1174); conditions: higher = more signal, called active from +8 up or from −8 down;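 note: MM1S multiple myeloma cell line; test concentration not given here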
[4] = molecular target: Dihydroorotate dehydrogenase (quinone), mitochondrial (Plasmodium falciparum (isolate 3D7)) (UniProt Q08210); assay: PfDHODH enzyme inhibitors, primary screen, biochemical, C-terminal His tag, absorbance 600 nm (AID 1175); conditions: DCIP absorbance 600 nm, higher = more signal, called active from +8 up or from −8 down;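 note: recombinant parasite enzyme with a five histidine tag at its C terminus; test concentration not given here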
Dihydroorotate dehydrogenase (quinone), mitochondrial (Plasmodium falciparum (isolate 3D7)), sequence (Q08210 whole entry, looked up): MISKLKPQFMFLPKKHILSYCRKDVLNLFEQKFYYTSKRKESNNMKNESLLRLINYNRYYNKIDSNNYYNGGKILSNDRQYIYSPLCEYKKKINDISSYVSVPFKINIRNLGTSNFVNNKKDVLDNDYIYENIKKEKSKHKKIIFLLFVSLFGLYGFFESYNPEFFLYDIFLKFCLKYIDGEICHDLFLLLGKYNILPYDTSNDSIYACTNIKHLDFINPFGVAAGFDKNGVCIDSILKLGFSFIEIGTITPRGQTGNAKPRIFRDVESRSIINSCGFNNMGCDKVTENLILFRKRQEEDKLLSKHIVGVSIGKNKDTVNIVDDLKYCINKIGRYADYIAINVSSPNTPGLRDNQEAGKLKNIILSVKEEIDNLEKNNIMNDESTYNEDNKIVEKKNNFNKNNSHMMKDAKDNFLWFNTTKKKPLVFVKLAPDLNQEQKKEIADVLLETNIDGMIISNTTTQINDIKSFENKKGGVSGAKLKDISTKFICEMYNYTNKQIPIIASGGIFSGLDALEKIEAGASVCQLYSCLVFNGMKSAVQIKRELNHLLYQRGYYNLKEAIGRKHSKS

[5] = P. aeruginosa biofilm formation inhibitors, primary screen, strain PAO1, LB-PBS medium, absorbance 600 nm (AID 1176); note: test concentration not given here; conditions: P. aeruginosa PAO1 growth/biofilm, A600, 12 h; higher = more signal
[6] = S. cerevisiae RM11-1a growth modifiers, primary screen, strain RM11-1a, OD600, basal, 24 h (AID 1177); conditions: OD600, 24 h, higher = more signal, called active from +8 up or from −8 down;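 note: cultures grown under basal conditions with no added stressor; test concentration not given here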
[7] = E. coli acrAB mutant growth effects, primary screen, E. coli filamentation inducers, strain DRC39, OD650, 24 h (AID 1178); conditions: higher = more signal, called active from +8 up or from −8 down;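 note: growth measured as culture turbidity by optical density at 650 nm; test concentration not given here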
[8] = E. coli acrAB mutant growth effects, primary screen, E. coli filamentation inducers, strain DRC39, OD650, 48 h (AID 1179);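 note: screen aims at cell division blockers that make cells filament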; conditions: E. coli DRC39 delta-acrAB growth, higher = more signal, called active from +8 up or from −8 down
[9] = RPMI8226 myeloma cell viability, profiling panel, resazurin fluorescence, basal, 24 h, PK04 Diversity Set (AID 1180); conditions: higher = more signal;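 note: RPMI8826 multiple myeloma cell line at 5000 cells per well; test concentration not given here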
[10] = molecular target: E3 ubiquitin-protein ligase XIAP (Homo sapiens) (UniProt P98170); assay: XIAP binders, primary screen, biophysical, small-molecule microarray, fluorescence 635 nm (AID 1181); conditions: small-molecule microarray binding, higher = more signal;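 note: score merges 667 nm emission and signal to noise over triplicate slides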
E3 ubiquitin-protein ligase XIAP (Homo sapiens), sequence (P98170 whole entry, looked up): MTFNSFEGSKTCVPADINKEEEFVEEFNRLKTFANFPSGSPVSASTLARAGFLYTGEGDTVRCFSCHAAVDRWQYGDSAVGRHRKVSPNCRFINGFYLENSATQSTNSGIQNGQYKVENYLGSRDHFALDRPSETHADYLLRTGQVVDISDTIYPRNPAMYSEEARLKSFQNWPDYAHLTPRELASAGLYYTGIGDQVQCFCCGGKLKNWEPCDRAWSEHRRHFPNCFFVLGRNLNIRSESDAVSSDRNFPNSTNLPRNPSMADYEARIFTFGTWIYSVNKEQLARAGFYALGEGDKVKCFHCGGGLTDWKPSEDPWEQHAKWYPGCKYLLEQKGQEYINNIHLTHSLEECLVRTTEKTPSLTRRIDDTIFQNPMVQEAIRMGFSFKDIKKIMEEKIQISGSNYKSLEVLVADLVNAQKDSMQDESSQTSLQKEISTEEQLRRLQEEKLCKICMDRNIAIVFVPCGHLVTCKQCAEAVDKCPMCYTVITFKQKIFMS

| SMILES | z-score [1] | z-score [2] | z-score [3] | composite z-score [4] | z-score [5] | z-score [6] | z-score [7] | z-score [8] | z-score [9] | composite z-score [10] |
| --- | --- | --- | --- | --- | --- | --- | --- | --- | --- | --- |
| CC[C@@H]1[C@@H]2C3C(=O)N(CC)C(=O)C3CC(=O)[C@@H]2[C@H](c2ccc(C)cc2)N1S(=O)(=O)c1ccc(C)cc1 (stereo not given in full) | -0.107 | -1.67 (inactive) | -1.27 (inactive) | -0.415 (inactive) | 0.409 (inactive) | -1.13 (inactive) | 0.694 (inactive) | 1.26 (inactive) | 0.887 | -0.0962 |
| COc1ccc(CCNC(=O)[C@@H]2c3ccccc3C(=O)N(Cc3ccccc3C(F)(F)F)[C@H]2c2ccc(CO)cc2)cc1 | 0.743 | 0.415 (inactive) | 0.711 (inactive) | 0.717 (inactive) | -0.77 (inactive) | 1.51 (inactive) | 0.709 (inactive) | 0.633 (inactive) | 0.837 | 0.0819 |
| COC(=O)[C@]1(Cc2ccccc2N=[N+]=[N-])N=C(c2ccc(OCCCO)cc2)O[C@@H]1c1ccccc1 | -6.11 | -1.69 (inactive) | -8.86 (active) | 0.106 (inactive) | 0.783 (inactive) | 1.53 (inactive) | 2.06 (inactive) | 1.55 (inactive) | -7.19 | 0.007 |
| COc1ccc(C(=O)Nc2ccc3c(c2)[C@]2(O[C@@H](CCO)[C@H]([Si](C)(C)c4ccc(OC)cc4)[C@H]2C)C(=O)N3Cc2ccccc2)cc1 | -1.9 | -2.35 (inactive) | -7.18 (inactive) | -0.454 (inactive) | 1.55 (inactive) | 2.47 (inactive) | 0.799 (inactive) | -0.167 (inactive) | -2.51 | -0.165 |
| CC(C)NC(=O)[C@@H]1c2ccccc2C(=O)N(Cc2cc(C(F)(F)F)cc(C(F)(F)F)c2)[C@H]1c1ccc(CO)cc1 | 0.447 | -0.168 (inactive) | -0.0526 (inactive) | 0.357 (inactive) | 0.733 (inactive) | 0.0633 (inactive) | 1.17 (inactive) | 0.393 (inactive) | 0.25 | -0.0141 |
| COC(=O)C(CC#Cc1ccc2c(c1)[C@]1(C(=O)N2)[C@H](c2ccccc2OCCO)N2[C@H](c3ccccc3)[C@H](c3ccccc3)OC(=O)[C@H]2[C@@H]1C(=O)Nc1nc2ccccc2s1)C(=O)OC | -0.449 | 1.4 (inactive) | 0.699 (inactive) | -8 (inactive) | 3.7 (inactive) | 2.33 (inactive) | -0.0715 (inactive) | 0.172 (inactive) | 1.05 | 0.0264 |
| C[N+](C)(C)CCCCCCNC(=O)[C@H]1C[C@H]2C(=O)N3CCC[C@H]3C(=O)N2[C@H]1c1cccc(OCCO)c1 | 0.473 | -0.187 (inactive) | -0.41 (inactive) | -0.788 (inactive) | -0.13 (inactive) | -0.637 (inactive) | 0.12 (inactive) | -0.271 (inactive) | -0.767 | 0.135 |
| COc1ccc([Si](C)(C)[C@@H]2[C@@H](CCO)O[C@]3(C(=O)N(Cc4ccccc4)c4ccc(N5C(=O)COc6ccccc65)cc43)[C@H]2C)cc1 | 1.52 | 2.09 (inactive) | -0.657 (inactive) | -0.0636 (inactive) | 1.2 (inactive) | 4.54 (inactive) | -0.141 (inactive) | -0.266 (inactive) | -0.976 | -0.0599 |
| COCCOC(=O)N1C(=O)[C@@]2(c3cc(C#CCC(C(=O)OC)C(=O)OC)ccc31)[C@H](C(=O)N1CCCCCCC1)[C@H]1C(=O)O[C@H](c3ccccc3)[C@H](c3ccccc3)N1[C@@H]2c1ccc(O)cc1 | -0.124 | -0.0861 (inactive) | 1.09 (inactive) | 1.49 (inactive) | 0.1 (inactive) | 0.451 (inactive) | -0.543 (inactive) | -0.86 (inactive) | 0.646 | 0.312 |
| CC(C)CNC(=O)[C@@]1(C)c2ccccc2C(=O)N(Cc2ccccc2)[C@H]1c1ccc(CO)cc1 | 0.702 | -0.11 (inactive) | -0.0059 (inactive) | -0.362 (inactive) | -0.273 (inactive) | -1.07 (inactive) | 0.165 (inactive) | -0.185 (inactive) | -0.551 | -0.395 |
| O=C1NC(=O)C2C1C=CC(C(O)CCc1ccccc1)N2Nc1ccccn1 (stereo not given) | -0.875 | 0.725 (inactive) | -0.871 (inactive) | -0.505 (inactive) | 1.65 (inactive) | -1.07 (inactive) | 0.696 (inactive) | 1.07 (inactive) | -0.717 | 0.107 |
